Assay results published in the supplement of paper PMC6555819.

System: VDR:RXRa (NR concentration 270 nM, RXRa partner concentration 90 nM)
Test: PBM binding z-score (relative to random genomic background probes); higher = stronger binding; sequences stand for … in GC…GCGATTGACAGCGTAGAATGAAGG
Description: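 Protein-binding microarray (Agilent 4x180K custom design, double-stranded 60-nt probes: 5' GC cap, 34-nt variable region, 24-nt constant primer region; full probe sequence given). Purified or IVT nuclear receptor:RXRα heterodimers (3:1 NR:RXRα, mostly 270:90 nM) or homodimers were incubated for 1 h in PBS with 2% milk and no ligand, then detected with Alexa488 antibodies. Fluorescence from o1-orientation probes (~5 replicates averaged) was converted to z-scores against 500 random hg19 background probes. Variable regions are seed direct-repeat (DR0–DR5) sites, all their single-nucleotide variants and half-site ablations.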

Sequence	PBM binding z-score
TAGCCTTGGTCATTGGGCCAGTATAGTACGCATC	-0.419
GCGACTGGGGCAAAGGAGGTTACCATAAGGTTGG	1.26
ATCGAAAGGTCGGGAGGTGAGTATACAGAAAGGC	2.24
CCTATTAGTTGACCATTAGGGCAACCGAAGCTCG	0.563
ATCCCTAGGTAAAGATAGTTCAGTGAATGCAAAT	0.829
TCATACAGGTAAATGCTAGGTGAAAGTCCGATCT	0.69
TCGAGCAGGTTACCAATGGGGCATTCAGCTTTCT	0.08
ATCTCTAGGTAACAAGTCCAGTGAAAGAGAGGAC	0.103
TCTAGCAGGCTAGAGGGTCACTCAAGAGGTACGG	1.38
CTAACTAGGTCAAAGGTCAAAGTCGAGCCAACCA	6.59
CGTCCAAGGTCAATGCTAGGTCAGTGTAAGCATT	4.85
CGTCCAAGGCCAGAGAGGTCAGTGAATGCCGAGT	4.04
AGTCAAAGTCCATCTAGGTAACGTAAGATATGCT	0.131
AAGACAGGGTCACTAGGCCAGAGTAGGTACGAAT	3.9
ACTAGCAGGCCAAGTTTGGGGCACTCAAACAAAG	-0.558
CGAACTAGGTCATTGAAAGGACAGTGAATAGTAA	2.36
TCATATAGGTAAAGGTGAAACTCGAACGATATGA	0.901
GCTTGTAGATCAAGGTTAAGAAGGACTAAGCTAA	0.438
TCTTGTAGATCAAAGGCTAAGAAAGCCGAAGCCT	-0.203
AGAATGAGGTTGTTAAGATCAGGGAATTGCGGTC	0.496

Sequence	PBM binding z-score
TCGAGTACGTTAGGGGCATTCAGAATGGCGTCGA	2.6
CATACAGGGTCAGCGAGGCCAGAGTAGGGACGGC	5.93
CAAACTAGGTCACCGCAAGGTCAAAGTCCGCATG	6.39
TAGCCTAGGTCTTTCAGGGGCCAGTATAGAAAGC	-0.481
GCATATAGGTGATACAAGGTGAAAGTCCGATTGT	0.445
CCTACTGGGCCACGAAACGTCATTGATTCAGTGA	-0.697
AGAACGAGGGCACTCTGAGTTGATAGCAGAGTAG	1.88
TCGAGTAGATTAGTCGGGGCATTCAGCCAACATA	-0.0689
CAAACTAGGTCAAAGGACAAAGTCGAGCCAACCA	1.96
CGAACTAGGTCAGAACAGAACAGTGAAGGATGAT	-0.0419
CGTCCACGGTCAAAGGTCAGTGAAGAGATGACGG	3.76
CAAACTAGGTCACGAAAGGTCATAGTCGAATGAC	6.92
TCATATAGGTAAACTGGTGAAAGTCCGTAAGTTA	0.597
CGAACTAGGTCAGAACAGGACAGTGATGGATGAT	0.651
ATCTCTAGGTAACAAGTTCAGTGCAAGAGAGGAC	1.79
TCTTGTAGCTCAGCAGGTTAAGAAAGCTGGCCAA	-0.236
GCGAGTGGGGCATCAGCAGGTTACCATAACTTAA	0.049
AGAATGACGTTATACGTAGATCAGGGAAGAAAGT	-0.532
TCAAGTAGGTTACCAATGGGGCATTCAGCTTTCT	0.549
TCTTGTGGATCAAAGGTTAAGAAAGCCGAAGCCT	1.54
